Among the data in PubChem BioAssay (NCI) are growth values, retold here.

This is part of a sample that, as a whole, favours compounds with a hit. Of some 83,000 tested, about 20% had one in any assay.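 Treatment: one concentration, 48 hours, 96-well format. Scoring: percent growth, with anything below 10 considered active.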 Unmarked numbers belong to inactive results. Activity calls are given as the source filed them.

Test systems include T-47D breast; BT-549 breast; MDA-MB-435 melanoma; SW-620 colon; MCF7 breast; HCT-116 colon; HCC-2998 colon; KM12 colon.
Common to all, as to assay: NCI-60 one-dose screen, 48 h (100 = growth as untreated, 0 = no growth, -100 = all killed)
Conditions in all cases: 10 µM unless noted

With `Cc1cccc(Cc2cnc(NC(=O)CCc3ccc(C)o3)s2)c1`, the growth in the assay on T-47D breast was 76.9%; with BT-549 breast, 5.79% (active); with MDA-MB-435 melanoma it was -23.1% (active); in the assay with SW-620 colon, 30%; in the assay on MCF7 breast, 12.4%; in the assay on HCT-116 colon it was 11.5%. In addition, the growth was 23.7% in the assay on HCC-2998 colon and 12.6% in the assay with KM12 colon.
Take `ClC1c2ccccc2CCc2ccccc21`: the growth is 74.6% in the assay on T-47D breast; 93.8% in the assay with BT-549 breast; 110% in the assay on MDA-MB-435 melanoma; 101% with SW-620 colon; 92.1% in the assay on MCF7 breast; 72.7% with HCT-116 colon. For the same compound, the growth was 107% in the assay on HCC-2998 colon and 109% with KM12 colon.
For `COc1cc(Br)c(-c2nc(-c3ccccc3)c(-c3ccccc3)n2Cc2ccccc2)cc1OC`, the growth in the assay on T-47D breast is 35.8%; in the assay on BT-549 breast it was 75.9%; in the assay with MDA-MB-435 melanoma, 59.8%; with SW-620 colon, 73.4%; in the assay with MCF7 breast, 38.3%; in the assay on HCT-116 colon, 30.3%. In addition, the growth in the assay on HCC-2998 colon was 67.9%; in the assay on KM12 colon, 49.6%.
With `C=CCn1c(SCC(=O)Nc2ccc(C(=O)/C=C/c3cc(OC)c(OC)c(OC)c3)cc2)nnc1-c1ccc(OC)cc1`, the growth in the assay with T-47D breast was -2.4% (active); in the assay on BT-549 breast, -23.8% (active); with MDA-MB-435 melanoma, -38.1% (active); in the assay on SW-620 colon it was -6.73% (active); in the assay on MCF7 breast, 0.763% (active); in the assay on HCT-116 colon, -29.4% (active). Further, the growth is -65.8% (active) in the assay on HCC-2998 colon and -33.7% (active) in the assay with KM12 colon.
As for `Cc1cc(-c2ccccc2)nc2ccccc12`, the growth in the assay with T-47D breast is 99.4%; with BT-549 breast, 108%; in the assay on MDA-MB-435 melanoma, 109%; in the assay with SW-620 colon, 102%; in the assay with MCF7 breast, 65.1%; in the assay with HCT-116 colon, 99.7%. Further, the growth in the assay with HCC-2998 colon and with KM12 colon was 106% throughout.
Turning to `O=C(Nc1cccc(-n2ccc3c(NC(=O)c4ccccc4)nccc32)c1)c1cc(N2CCOCC2)cc(C(F)(F)F)c1`, the growth was 66.3% in the assay on T-47D breast; -13.1% (active) in the assay on BT-549 breast; -13.3% (active) with MDA-MB-435 melanoma; 14.2% in the assay on SW-620 colon; 21.3% in the assay on MCF7 breast; 1.44% (active) with HCT-116 colon. Besides, the growth was 28.8% in the assay with HCC-2998 colon and -3.61% (active) in the assay with KM12 colon.
Turning to `CCN(CC)CCN1C(=O)c2c(c3c4ccccc4[nH]c3c3[nH]c4ccccc4c23)C1=O`, the growth with T-47D breast was 81.8%; in the assay on BT-549 breast it was 83%; with MDA-MB-435 melanoma, 95.6%; in the assay on SW-620 colon, 46.9%; with MCF7 breast, 62%; in the assay with HCT-116 colon, 67%. For the same compound, the growth is 53.1% in the assay with HCC-2998 colon and 85.2% with KM12 colon.
Regarding `O=C(O)c1ccc(-n2cc(/C=N/Nc3ccccc3F)c(-c3ccc(O)cc3)n2)cc1`, the growth was 62.7% in the assay on T-47D breast; 80.3% with BT-549 breast; 74.8% with MDA-MB-435 melanoma; 61.8% in the assay with SW-620 colon; 73.7% in the assay with MCF7 breast; 71.2% with HCT-116 colon. Besides, the growth with HCC-2998 colon was 86.4%; with KM12 colon, 57.9%.
Take `COc1cc(NC(C)CCCN2C(=O)c3ccccc3C2=O)c2ncccc2c1OC` (stereo not drawn): the growth was 66.8% with T-47D breast; 91.2% in the assay on BT-549 breast; 92.1% with MDA-MB-435 melanoma; 84.7% in the assay with SW-620 colon; 41.8% with MCF7 breast; 84.5% with HCT-116 colon. Moreover, the growth is 124% in the assay on HCC-2998 colon and 80.2% in the assay with KM12 colon.
In the case of `COc1ccc(NC(=O)COCCOCCNC[C@@H]2C(=O)O[C@H]3[C@H]2CC/C(COC(=O)OC/C2=C/CC[C@@]4(C)O[C@H]4[C@H]4OC(=O)[C@@H](CN(C)C)[C@@H]4CC2)=C\CC[C@@]2(C)O[C@@H]32)c(O)c1C(N)=O`, the growth was 15.8% with T-47D breast; 56.8% in the assay with BT-549 breast; 49.6% in the assay with MDA-MB-435 melanoma; -6.42% (active) with SW-620 colon; 19.4% with MCF7 breast; -38.6% (active) with HCT-116 colon. Further, the values for the growth in the assay with HCC-2998 colon and in the assay on KM12 colon were 106% and 79.3%, respectively.
For `O=C1C(Cl)=C(Nc2cccc3cc4ccccc4nc23)C(=O)c2ccccc21`, the growth in the assay with T-47D breast was 37.9%; in the assay with BT-549 breast, 91.7%; with MDA-MB-435 melanoma, 59%; in the assay with SW-620 colon, 31.1%; with MCF7 breast it was 20.1%; with HCT-116 colon it was 17%. In addition, the growth was 50.7% with HCC-2998 colon and 52.3% in the assay with KM12 colon.
`O=C1/C(=C/c2cccc3cnccc23)Cc2cc(F)ccc21`: the growth is 42.7% in the assay on T-47D breast; 89% with BT-549 breast; 101% with MDA-MB-435 melanoma; 101% in the assay with SW-620 colon; 58.9% in the assay on MCF7 breast; 80.7% with HCT-116 colon. The growth in the assay with HCC-2998 colon is 106%; in the assay on KM12 colon, 92.1%.
For `NC(CSC(c1ccccc1)(c1ccccc1)c1ccc(F)cc1)C(=O)O` (stereo not drawn), the growth was 30.4% with T-47D breast; 28.7% in the assay with BT-549 breast; -47.1% (active) in the assay with MDA-MB-435 melanoma; 30.1% with SW-620 colon; 11.7% with MCF7 breast; -7.69% (active) in the assay on HCT-116 colon. Moreover, the values for the growth in the assay with HCC-2998 colon and in the assay on KM12 colon were 4.55% (active) and 5.24% (active), respectively.
Consider `O=C(Nc1ccc(Cl)c(Cl)c1)Nc1ccc(Cl)c([N+](=O)[O-])c1`, for which the growth with T-47D breast is -2.12% (active); in the assay on BT-549 breast, -9.25% (active); in the assay on MDA-MB-435 melanoma, 7.8% (active); in the assay on SW-620 colon, 9.66% (active); in the assay with MCF7 breast, 0.367% (active); in the assay on HCT-116 colon, 1.83% (active). For the same compound, the growth with HCC-2998 colon was 2.28% (active); in the assay on KM12 colon, 2.33% (active).
`O=S(=O)(Nc1cccc2cc(OS(=O)(=O)c3ccccc3)ccc12)c1ccccc1`: the growth in the assay on T-47D breast is 45.5%; with BT-549 breast, 45.4%; in the assay with MDA-MB-435 melanoma, -13.8% (active); in the assay with SW-620 colon it was 29.5%; in the assay with MCF7 breast, 36.8%; in the assay with HCT-116 colon, 25.4%. In addition, the figures for the growth with HCC-2998 colon and in the assay on KM12 colon were 96.4% and 36.3%, respectively.
As for `Cc1cc(SCc2ccc(Cl)cc2Cl)nc(SCc2ccc(Cl)cc2Cl)n1`, the growth with T-47D breast was 114%; in the assay on BT-549 breast, 106%; in the assay with MDA-MB-435 melanoma, 97.2%; in the assay on SW-620 colon, 101%; with MCF7 breast it was 92.8%; with HCT-116 colon, 95.9%. Also, the growth with HCC-2998 colon is 100%; in the assay with KM12 colon, 97.4%.
